Bioassay records: PubChem, National Center for Advancing Translational Sciences (NCATS)
Compounds with a hit are over-represented: about 18% of the library has one in this group of screens.
TDP1 cell CPT: growth inhibition of DT40 Tdp1-/-;hTDP1 cells with camptothecin (screen for TDP1 inhibitors). chicken DT40 Tdp1-/-;hTDP1 cells + 20 nM CPT, ATP luminescence, 48 h. Potency, µM (doses to about 46.2 µM), for inactives: at the top dose activity change, negative = growth inhibition, most hits filed as inhibitors. 12% of 420,000 active; note: potency is the fitted concentration of half-maximal effect; % is set by controls: 0 for no effect and ±100 for the full control effect; nearly all actives have a fitted effect of over 55% in size
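Chicken DT40 Tdp1-/- cells stably complemented with human TDP1 were seeded at 400 cells/well in medium containing 20 nM camptothecin, exposed to pin-transferred compounds, and grown at 37 °C for at least 48 hr. Viability was read as ATP luminescence.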
HepG2 viability: counter-screen for TGF-b inhibitors: cytotoxicity in HepG2 cells | HepG2 CAGA-GFP viability, ATP luminescence, 18 h | Potency, µM (series often up to 46.1 µM), for inactives: at the top dose activity change, negative = cytotoxicity, most hits filed as cytotoxic | 0.76% of 410,000 active; note: potency is the fitted concentration of half-maximal effect
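CellTiter-Glo luminescence gave cytotoxicity after 18 hours at 37 degrees C. The cells were HepG2 CAGA-GFP in 1% FBS DMEM, stimulated with 500 pg/mL TGF-beta after compound addition. %Activity was normalised to no-cell wells (complete cell-killing) and DMSO (no toxicity), and curves were fitted and classified.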
DT40 TDP1 no CPT: qHTS for Inhibitors of human tyrosyl-DNA phosphodiesterase 1 (TDP1): qHTS in cells in absence of CPT | DT40 Tdp1-/- hTDP1 cells, no CPT, ATP luminescence, 48 h | 15% of 420,000 active | Potency, µM (top dose mostly 46.2 µM), for the others: top-dose activity change, negative = growth inhibition, most hits filed as inhibitors; note: potency is the fitted concentration of half-maximal effect; % is set by controls: 0 for no effect and ±100 for the full control effect; nearly all actives have a fitted effect of over 55% in size
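Compound effects on proliferation are scored in DT40 Tdp1-/-;hTDP1 cells in the absence of CPT. ATP levels (CellTiter-Glo luminescence) are recorded after a ≥48 hr, 37 °C incubation.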
IL1B secr inh: blocks inflammasome-driven IL-1 beta release; THP-1 LPS/ATP IL-1B secretion, AlphaLISA, 16 h; stronger effect = lower value; activity change, % at 57.5 µM; 4.7% of 360,000 active; AID 743279; in the data active = activity change below about -50%; inconclusive = mostly about -30% to -49%; note: % is set by controls: 0 for no effect and ±100 for the full control effect
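Secreted IL-1B measured by AlphaLISA bead assay after 16 h compound exposure of THP-1 cells; compounds (final up to 57.5 uM) added 1 h before LPS (250 ng/mL) and ATP (1.25 mM) stimulation; lower signal means less secretion.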
TGFb SMAD3 inh: blocks TGF-b signaling | HepG2 CAGA-GFP TGF-b/SMAD3 reporter, GFP fluorescence, 18 h; TGF-beta stimulated, 500 pg/mL final | Potency, µM (highest dose often 46.1 µM), without a hit: at the top dose activity, negative = inhibition, actives largely listed as inhibitors | 1.2% of 410,000 active | AID 588855; note: potency is the fitted concentration of half-maximal effect; % is set by controls: 0 for no effect and ±100 for the full control effect; nearly all actives have a fitted effect of over 65% in size
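Cell-based qHTS in HEPG2 carrying a CAGA-GFP Smad reporter; compounds added before 500 pg/mL final TGF-beta, 18 h incubation at 37 degrees C, GFP fluorescence quantified per cell by imaging cytometry.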
TDP1 inh: TDP1 (human) enzyme inhibition; AID 485290; recombinant TDP1, AlphaScreen DNA substrate cleavage; 0.28% of 350,000 active; Q9NUW8; Potency, µM (doses to about 130 µM), for the others: at the highest dose activity change, negative = inhibition, usual class: inhibitors; note: potency is the fitted concentration of half-maximal effect; % is set by controls: 0 for no effect and ±100 for the full control effect; nearly all actives have a fitted effect of over 40% in size
Target sequence (Q9NUW8 whole entry, looked up): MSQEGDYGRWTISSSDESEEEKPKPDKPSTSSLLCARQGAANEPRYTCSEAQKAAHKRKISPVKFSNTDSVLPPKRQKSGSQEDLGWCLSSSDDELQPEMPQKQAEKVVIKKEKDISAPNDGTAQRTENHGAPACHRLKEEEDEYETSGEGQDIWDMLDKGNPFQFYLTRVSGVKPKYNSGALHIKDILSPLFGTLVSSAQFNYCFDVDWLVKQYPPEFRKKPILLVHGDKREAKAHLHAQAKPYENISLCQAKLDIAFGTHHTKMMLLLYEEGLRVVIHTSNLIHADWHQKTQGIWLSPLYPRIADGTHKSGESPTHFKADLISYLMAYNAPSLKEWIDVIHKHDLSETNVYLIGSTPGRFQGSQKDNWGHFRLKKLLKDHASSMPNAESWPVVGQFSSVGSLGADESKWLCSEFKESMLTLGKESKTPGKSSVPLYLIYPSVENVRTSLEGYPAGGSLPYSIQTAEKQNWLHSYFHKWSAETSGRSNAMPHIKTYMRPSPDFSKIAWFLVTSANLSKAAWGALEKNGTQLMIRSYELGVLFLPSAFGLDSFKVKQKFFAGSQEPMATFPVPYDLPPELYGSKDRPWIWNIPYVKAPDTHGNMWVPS
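Here, a 5' biotin and 3' phosphotyrosine-FITC DNA oligonucleotide reports Tdp1 activity: intact substrate bridges AlphaScreen beads, while cleavage leaves a 3' phosphate and drops signal. All incubations at room temperature.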
* marks the source's active call; other numbers are inactive results; ? = inconclusive; · = not tested or not shown; [ ] = dose if it differs, or a comment. Unless noted, calls come from the whole dose curve; as a rule, active = well fitted curve in the direction sought with a large enough effect; inconclusive = small, poorly fitted or top-dose-only effect, or another doubt; inactive = no such curve, though single readings can be large; an effect the other way counts as inactive or inconclusive.

SMILES	TDP1 cell CPT	HepG2 viability	DT40 TDP1 no CPT	IL1B secr inh	TGFb SMAD3 inh	TDP1 inh
CCn1c(O)c(/C=N/NC(=O)c2ccncc2)c(=O)[nH]c1=S	-7%	-15%	-13%	-10	?	3%
Cc1cccc(OCC(=O)N2CCN(CCc3ccccn3)CC2)c1	-13%	-19%	-4%	·	?	5%
CCC[C@@H]1CC2=CC(=O)CC[C@]2(C)[C@@H]2CC[C@@]3(C)[C@H](CC[C@]3(O)CCC(=O)O)[C@H]12	-4%	·	-26%	·	·	?
Cc1ccc(Cn2cc(C=O)c3ccccc32)cc1	?	-38%	?	-9	0.35µM*	·
Cc1ccc(N2C(=O)NC(=O)/C(=C/c3cnn(-c4ccc(C)cc4)c3)C2=O)cc1	16µM*	-3%	18µM*	-10	8%	-5%
CC([C@H](O)c1ccccc1)N(C)C (stereo partly specified)	·	·	·	·	·	-7%[56.1 µM]
COc1cc2[nH]c(=O)n(CCCCCC(=O)N3CCN(c4cccc(C(F)(F)F)c4)CC3)c(=O)c2cc1OC	?	-19%	6.5µM*	·	?	3%
Cc1cccc(-n2c(/C=C/c3cn(C)c4ccccc34)nc3ccccc3c2=O)c1	6.5µM*	-9%	9.2µM*	·	-1%	2%[12.3 µM]
Cc1c(C=O)c2ccccc2n1Cc1cccc(F)c1	?	-42%	?	54	1.8µM*	4%
CN1C[C@@H]2[C@@H]3C(=O)N(Cc4ccccc4)C(=O)[C@@H]3[C@](Cc3ccccc3)(C1=O)N2C(=O)c1ccc(F)cc1	10%	0%	5%	2	?	·
COc1ccc(N2CCN(C(=O)c3cc(=O)[nH]c4ccccc34)CC2)cc1	5%	6%	?	23	4%	7%
CC(=O)OC1CC2(O)C3CCC4CC(O)CCC4(C)C3CCC2(C)C1C1=CC(=O)OC1 (stereo unspecified)	?	-44%	8.2µM*	-80*	2µM*	·
CC[C@H](CC[C@H](C)[C@@H]1CC[C@@H]2[C@H]3CC=C4C[C@@H](O)CC[C@]4(C)[C@H]3CC[C@]21C)C(C)C	·	·	·	·	·	13%[21 µM]
C[C@H]1CNCCc2ccc(Cl)cc21	-3%	·	-12%	·	·	·
COc1ccc(-n2nnnc2C(C2CC2)N2CCC3(CC2)C(=O)NCN3c2ccccc2)cc1 (stereo unspecified)	?	0%	?	-18	-1%	·
COC1=CC(=O)OC(CCc2ccccc2)C1 (stereo unspecified)	·	·	·	·	·	15%
Fc1ccc(C(OCCN2CCN(C/C=C/c3ccccc3)CC2)c2ccc(F)cc2)cc1	5.2µM*	·	3.3µM*	·	·	22%
CCOc1cccc(C2NCc3ccccc3-n3cccc32)c1O (stereo unspecified)	?	-3%	?	-6	38%	8%
COc1cc(C=O)ccc1OC(=O)Nc1ccccc1	-4%	-176%	-6%	-8	0%	·
COc1cc(CC2C(=O)N(C)C(=O)N(C)C2=O)ccc1OCc1ccccc1	?	1%	-19%	0	0%	-1%
O=c1c2ccccc2nc(/C=C/c2ccc(O)cc2)n1-c1ccccc1O	?	-3%	?	?	2%	6%
COc1ccc(-n2c(/C=C\c3ccccc3F)nc3ccccc3c2=O)c(OC)c1	15µM*	-34%	23µM*	·	?	8%
c1ccc(CCCN2CCN(CCOC(c3ccccc3)c3ccccc3)CC2)cc1	9.2µM*	11µM*	13µM*	-16	?	0%[56.1 µM]
CC(C1=C(CCN(C)C)Cc2ccccc21)c1ccccn1 (stereo unspecified)	-26%	1%	-6%	?	-1%	·
COC(=O)c1cn(S(=O)(=O)c2ccccc2)c2ccccc12	?	-10%	26µM*	-2	0%	·
SMILES	TDP1 cell CPT	HepG2 viability	DT40 TDP1 no CPT	IL1B secr inh	TGFb SMAD3 inh	TDP1 inh
CC(=O)c1ccc2c(c1)OCO2	33%	-2%	-1%	15	16%	8%
CC[C@H]1[C@@H]2C[C@H]3[C@@H]4N(C)c5ccccc5[C@]45C[C@@H](C2[C@H]5O)N3[C@@H]1O (stereo partly specified)	?	·	-26%[21.1 µM]	·	·	·
CC(C)c1ccc(C2NCc3ccccc3-n3cccc32)cc1 (stereo unspecified)	?	-65%	21µM*	-10	?	·
O=C1NCN(c2ccccc2)C12CCN(C(c1cc3ccccc3o1)c1nnnn1-c1ccc3c(c1)OCCO3)CC2 (stereo unspecified)	21µM*	5%	23µM*	-22	?	·
Cc1ccc(N=Nc2cc(C)ccc2N)cc1	-26%	-39%	0%	10	?	·
Oc1cccc(Nc2ncnc3sc4c(c23)CCCC4)c1	16µM*	-14%	15µM*	·	?	5%
COc1ccccc1CN1CCN(C(=O)COc2ccc3ccccc3c2)CC1	?	-16%	-15%	-5	-7%	6%
CC(CN)CC(=O)O (stereo unspecified)	0%	·	13%	·	·	4%
O=c1[nH]c2ccccc2n1C1CCN(Cc2ccc(-c3[nH]c4cc5ncnc5cc4nc3-c3ccccc3)cc2)CC1	2.3µM*	·	2.9µM*	0	·	19%
N#CCBr	·	·	·	·	·	8%
Cc1cccc(-n2c(/C=C/c3ccc([N+](=O)[O-])o3)nc3ccccc3c2=O)c1	3.3µM*	-25%	4.6µM*	-104*	?	0%
CC(C)C[C@H]1CN(CCCC[C@H]2CNC(=O)C(=O)N2CCC2CCCCC2)C(=O)C(=O)N1CCC1CCCCC1	?	·	21µM*	8	·	·
Cc1cc2oc(=O)cc(-c3cc4ccccc4o3)c2cc1OC(=O)N(C)C	15µM*	-1%	?	24	-1%	0%
C#C[C@]1(O)CC[C@H]2[C@@H]3CCC4=CC(=O)CCC4=C3C=C[C@@]21CC	13µM*	·	9.4µM*	·	·	·
CS(=O)(=O)c1ccc(C2=C(CNC(=O)c3nccs3)[C@H]3CC[C@@H](C2)N3Cc2ccco2)cc1	-12%	-3%	-18%	5	-5%	·
NC(=NCCC[C@H](N)C(=O)O)N[N+](=O)[O-]	3%	·	-1%	·	·	2%
CCNC(=O)C1OC(n2cnc3c(N)ncnc32)C(O)C1O (stereo unspecified)	6%	-4%	-5%	?	2%	·
